The values that follow come from PubChem BioAssay AID2284353 (EPA ToxCast).

Results filed as inconclusive are left out. Activity calls are given as the source filed them. The calls were made as follows: active = hit-call score of the fitted dose curve at least 0.9, where 1 is the maximum; inconclusive = response in the unintended direction; inactive = score below 0.9.

For the test, the system named is Japanese medaka Peroxisome Proliferator-activated Receptor gamma (PPARg), gene 100304459. Nature of the test: ATG_jmPPARg_EcoTox2: Attagene TRANS-FACTORIAL EcoTox-2 HepG2 Assay for Japanese medaka Peroxisome Proliferator-activated Receptor gamma (PPARg). Here is the method: ATG_EcoTox2 is a cell-based, multiplexed assay created by modifying the existing Attagene TRANS-FACTORIAL system to include a panel of nuclear receptors from some or all the following species: human (Homo sapiens), african clawed frog (Xenopus laevis), rainbow trout (Oncorhynchus mykiss), japanese medaka (Oryzias latipes), and zebrafish (Danio rerio). The ECOTOX2-FACTORIAL format uses HepG2, a human liver cell line, with measurements taken at 24 hours after chemical dosing in a 24-well plate. ATG_jmPPARg_EcoTox2 is one of 29 assay components calculated in the ATG_EcoTox2 assay. It is designed to make measurements of mRNA induction, a form of inducible reporter, as detected with fluorescence intensity signals by Reverse transcription polymerase chain reaction (RT-PCR) and Capillary electrophoresis technology.The assay endpoint ATG_jmPPARg_EcoTox2 was analyzed in the positive analysis fitting direction relative to DMSO as the negative control and baseline of activity. Using a type of inducible reporter, measures of mRNA for gain-of-signal activity can be used to understand the reporter gene at the transcription factor-level as they relate to the gene PPARg. Furthermore, this assay endpoint can be referred to as a primary readout, because this assay has produced multiple assay endpoints where this one serves a reporter gene function. To generalize the intended target to other relatable targets, this assay endpoint is annotated to the nuclear receptor intended target family, where the subfamily is non-steroidal.
Human liver HepG2 cells are transiently transfected with multiple reporter transcription units (MRTUs) in 6-well plates using FuGene 6 reagent (Roche; 3 ml FuGene/1 mg DNA). The MRTU constructs are regulated by a cis-regulating element (promoter). Each RTU expresses a GAL4-UAS that regulates the transcription of a nearby target reporter gene sequence. A major difference between the CIS and TRANS system is that in CIS activities of endogenous TFs are measured, whereas the TRANS assay evaluates changes in activities of exogenous, chimeric NR-Gal4 proteins. […] At the end of 24 hour incubation, total RNA was isolated using TriZol reagent (Invitrogen). The isolated RNA is then reverse-transcribed using oligo(dT) primer and Mo-MLV reverse transcriptase (Invitrogen) with DNAse I (Ambion) treatment for 30 min. The one-tenth of the produced cDNA was amplified by PCR using Taq DNA polymerase (Invitrogen) and two reporter sequence-specific primers. The PCR products were fluorescently labeled by primer extension with 6-arboxyfluorescein (6-FAM) 5'-labeled reporter sequence-specific primer (2 min at 95 C, 20 s at 68 C and 10 min at 72 C) and these products were digested with 5U of HpaI (New England Biolabs) for 2h at 37 C. The fragments were purified using Qiaquick PCR columns (Qiagen), analyzed on an ABI 3130xL genetic analyzer (Applied Biosystems) with peak positions identified by using a set of X-rhodamine (ROX)-labeled MapMarker1000 molecular weight standards (BioVentures). The raw capillary electrophoresis data was processed using Attagraph software (Attagene).
With `C[C@]12C=CC(=O)C=C1CC[C@@H]1[C@@H]2C(=O)C[C@@]2(C)[C@H]1CC[C@]2(O)C(=O)CO`, the compound was called inactive.
Usually AC50 stands for the concentration at which the activity in the assay is half-maximal. For `C=C(c1ccc(C(=O)O)cc1)c1cc2c(cc1C)C(C)(C)CCC2(C)C`, the AC50 was 5.55 µM (active).
Regarding `CC(C)OC(=O)C(C)(C)Oc1ccc(C(=O)c2ccc(Cl)cc2)cc1`, the call was inactive.
On the same count and under the same terms, with `Cc1c(C)c2c(c(C)c1O)CCC(C)(COc1ccc(CC3SC(=O)NC3=O)cc1)O2` (stereo not drawn) the entry was “inactive”; with `CN(CCOc1ccc(CC2SC(=O)NC2=O)cc1)c1ccccn1` (stereo not drawn), “inactive”.
`Cc1nc(-c2ccc(C(F)(F)F)cc2)sc1C(=O)NCc1ccc(OC(C)(C)C(=O)O)cc1`: the AC50 is 20.9 µM (active).
Turning to `Cc1ccc(C)c(OCCCC(C)(C)C(=O)O)c1`, the compound was classed as inactive.
Still for that read-out and setting: with `CC(c1cc2ccccc2s1)N(O)C(N)=O` (stereo not drawn) the entry was “inactive”.
